Results on ten molecules are retold here after PubChem BioAssay (NCATS).

Inconclusive results are not listed. Active and inactive are the calls of the source. Calls follow the shape of the dose curve; as a rule, active = well fitted inhibition curve with a large enough effect; inconclusive = small, poorly fitted or top-dose-only effect; inactive = no such curve, though single readings can be large or run the other way.

The assay addresses Retinaldehyde dehydrogenase 3 (Homo sapiens) (UniProt P47895). The assay can be described thus: qHTS for Inhibitors of the Aldehyde Dehydrogenase Family (ALDH1A3) Primary screen (AID 2061315).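 Also: plate controls were DMSO vehicle for no effect and reference inhibitor for full effect.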 The conditions noted are these: ALDH inhibition qHTS; series mostly up to 56 µM; activity change, negative = inhibition: at the top concentration.
With `CC1=CC(=O)CC(C)(C)[C@@]1(O)CC[C@@H](C)O[C@@H]1O[C@H](CO)[C@@H](O)[C@H](O)[C@H]1O`, the “activity change, negative = inhibition” value is -2.15% (inactive).

Consider `CC(=O)/C=C/C1(O)C(C)=CC(=O)CC1(C)C` (stereo not given), for which the “activity change, negative = inhibition” value is -7.1% (inactive).

Regarding `NC(=O)C1=CC2C3C=CC2C(OC3=O)O1` (stereo not given), the “activity change, negative = inhibition” value was -2.46% [at 81.8 µM] (inactive).

In the case of `Cc1cccc(N(C)C(=S)Oc2ccc3c(c2)CCC3)c1`, the “activity change, negative = inhibition” value was 0.615% (inactive).

In the case of `COc1cc(O)cc2c1C(=O)OC(C)C2` (stereo not given), the “activity change, negative = inhibition” value was 13.4% (inactive).

Regarding `CC(C)C1C(OC(=O)/C=C/c2ccccc2)CC2(C)OC2CCC2(C)OC2C1O` (stereo not given), the “activity change, negative = inhibition” value is 11.8% (inactive).

On to `CC1=CCC(C(C)(C)O[C@@H]2O[C@H](CO[C@@H]3O[C@@H](C)[C@H](O)[C@@H](O)[C@H]3O)[C@@H](O)[C@H](O)[C@H]2O)CC1` (stereo not given in full), for which the “activity change, negative = inhibition” value was 3.62% [at 28 µM] (inactive).

For `CC(CCC1(O)OC2CC3C4CC=C5CC(O[C@@H]6O[C@H](CO)[C@@H](O[C@@H]7O[C@@H](C)[C@H](O)[C@@H](O)[C@H]7O)[C@H](O)[C@H]6O[C@@H]6O[C@@H](C)[C@H](O)[C@@H](O)[C@H]6O)CCC5(C)C4CCC3(C)C2C1C)CO[C@@H]1O[C@H](CO)[C@@H](O)[C@H](O)[C@H]1O` (stereo not given in full), the “activity change, negative = inhibition” value was 0.746% [at 16.9 µM] (inactive).

For `CC1=CC(=O)C[C@H]2[C@@H]1CC[C@@H](C)[C@]21CO[C@H](c2ccoc2)C1=O`, the “activity change, negative = inhibition” value was 6.58% (inactive).

Take `C[C@@H]1O[C@@H](O[C@H]2[C@H](OC(=O)[C@]34CCC(C)(C)C[C@H]3C3=CCC5[C@@]6(C)C[C@@H](O)[C@@H](O)[C@@](C)(CO)C6[C@H](O)C[C@@]5(C)[C@]3(C)CC4)OC[C@H](O)[C@@H]2O)[C@H](O)[C@H](O)[C@H]1O[C@@H]1OC[C@@H](O)[C@H](O[C@H]2O[C@H](C)[C@@H](O)[C@H](O)[C@@H]2O)[C@H]1O` (stereo not given in full): the “activity change, negative = inhibition” value was -3.33% [at 16.9 µM] (inactive).
